{"source": "PubChem BioAssay (NCATS)", "note": "Results filed as inconclusive are left out. Where a call stands in place of a potency, no number is given. The source made the active and inactive calls. The call rests on the fitted dose curve; in most records, active means well fitted curve in the direction sought with a large enough effect; inconclusive means small, poorly fitted or top-dose-only effect, or another doubt; inactive means no such curve, though single readings can be large; an effect the other way counts as inactive or inconclusive. Potency means the concentration at half of the fitted maximal effect."}
{"target": "Glutaminase kidney isoform, mitochondrial (Homo sapiens) (UniProt O94925)", "sequence (O94925 whole entry, looked up, canonical isoform)": "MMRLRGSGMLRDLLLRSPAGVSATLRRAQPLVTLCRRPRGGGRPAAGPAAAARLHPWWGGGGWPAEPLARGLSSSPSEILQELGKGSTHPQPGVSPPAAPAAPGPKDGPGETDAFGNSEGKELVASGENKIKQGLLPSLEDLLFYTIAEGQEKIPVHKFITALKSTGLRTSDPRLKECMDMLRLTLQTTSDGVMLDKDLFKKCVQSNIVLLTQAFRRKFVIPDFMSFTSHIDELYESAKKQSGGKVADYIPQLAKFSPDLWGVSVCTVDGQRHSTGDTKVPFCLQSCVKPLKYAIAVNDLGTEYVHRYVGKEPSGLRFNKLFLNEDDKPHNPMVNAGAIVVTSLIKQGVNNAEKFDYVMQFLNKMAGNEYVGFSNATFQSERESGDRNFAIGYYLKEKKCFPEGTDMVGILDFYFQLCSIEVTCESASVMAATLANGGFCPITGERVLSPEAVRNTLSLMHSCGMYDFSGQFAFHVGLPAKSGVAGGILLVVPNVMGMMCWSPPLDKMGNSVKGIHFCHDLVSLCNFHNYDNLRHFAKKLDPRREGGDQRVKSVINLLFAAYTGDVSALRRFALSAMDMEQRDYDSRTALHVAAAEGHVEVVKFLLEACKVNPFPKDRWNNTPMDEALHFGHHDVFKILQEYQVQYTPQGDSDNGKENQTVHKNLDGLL", "experiment": "qHTS for Inhibitors of Glutaminase (GLS): LOPAC Validation (AID 624146); further: nearly all actives have a fitted effect of over 60% in size", "conditions": "glutaminase enzyme activity inhibition; series mostly up to 46.1 µM", "how_it_was_run": "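Two-point fluorescence kinetic (t0, 30 min RT) for hKGA; glutamate detected via glutamate oxidase–HRP–Amplex Red. Substrate: 1 mM L-glutamine solution; buffer 45 mM KH2PO4, pH 8.2.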"}
{"smiles": "C[N+]1(C)C2CC(OC(=O)[C@H](CO)c3ccccc3)CC1C1OC12", "note": "(stereo not given in full)", "Potency": "inactive"}
{"smiles": "N#C/C(=C\\c1ccc(O)c(O)c1)C(=O)NCc1ccccc1", "Potency": "0.562 µM (active)"}
{"smiles": "COc1cccc(C(=O)NCCN2CCN(c3ccc(Cl)cc3)CC2)c1", "Potency": "inactive"}
{"smiles": "CCCCC#Cc1nc(NC)c2ncn([C@@H]3O[C@H](CO)[C@@H](O)[C@H]3O)c2n1", "Potency": "inactive"}
{"smiles": "N#C/C(=C\\c1c[nH]c2ccccc12)C(=O)c1ccc(O)c(O)c1", "Potency": "1.12 µM (active)"}
{"smiles": "Nc1nc(Nc2ccccc2)nc2c1ncn2[C@@H]1O[C@H](CO)[C@@H](O)[C@H]1O", "Potency": "inactive"}
{"smiles": "CCCC1(C)C(C#N)(C#N)C1(C#N)C#N", "Potency": "inactive"}
{"smiles": "C#CCN1C(C)=C(C(=O)OC)C(c2cccc([N+](=O)[O-])c2)C(C(=O)OCC)=C1C", "note": "(stereo not given)", "Potency": "inactive"}
{"smiles": "CCCCC/C=C\\CC(O)/C=C/c1cccc(CC(O)CCCCO)n1", "note": "(stereo not given)", "Potency": "inactive"}
{"smiles": "CN1CCC[C@H]1c1cccnc1", "Potency": "inactive"}
{"smiles": "O=[N+]([O-])c1ccc(CSc2ncnc3c2ncn3[C@@H]2O[C@H](CO)[C@@H](O)[C@H]2O)cc1", "Potency": "inactive"}
{"smiles": "O=c1[nH]c2cc(Cl)c(Cl)cc2[nH]c1=O", "Potency": "inactive"}
{"smiles": "O=C(/C=C/c1ccc(O)cc1)c1ccc(O)cc1O", "Potency": "10 µM (active)"}
{"smiles": "O=[N+]([O-])c1ccc2c(c1)S(=O)(=O)C=C2", "Potency": "inactive"}
{"smiles": "Oc1cc(O)cc(/C=C/c2ccc(O)c(O)c2)c1", "Potency": "2 µM (active)"}
{"smiles": "C=C[C@@H]1CN2CC[C@@H]1C[C@H]2[C@H](O)c1ccnc2ccc(OC)cc12", "Potency": "inactive"}
{"smiles": "O=C(/C=C/c1ccc(O)c(O)c1)OCCc1ccccc1", "Potency": "0.891 µM (active)"}
{"smiles": "Fc1cccc(/C=N/N=C/c2cccc(F)c2)c1", "Potency": "inactive"}
{"tested_on": "not listed separately", "experiment": "qHTS of Trypanosoma Brucei Inhibitors: LOPAC Validation (AID 624147)", "conditions": "purified enzyme assay, luminescence, 45 min; series mostly up to 57.5 µM", "how_it_was_run": "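Activity of T. brucei pyruvate kinase was followed by Kinase-Glo Plus luminescence after the enzyme reacted 45 min at room temperature with 130 uM ADP (final) and substrate. Test compounds were added before ADP at multiple concentrations.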"}
{"smiles": "OCC1O[C@H](O)C(Cl)C(O)C1O", "note": "(stereo not given in full)", "Potency": "inactive"}
{"smiles": "COc1ccc(NC(=O)/C=C/c2ccc(Cl)cc2)cc1", "Potency": "inactive"}
{"smiles": "O=C(O)CNC(=O)C(CS)Cc1ccccc1", "note": "(stereo not given)", "Potency": "inactive"}
{"smiles": "C[C@@H](NC(=O)/C(C#N)=C/c1ccc(O)c(O)c1)c1ccccc1", "Potency": "inactive"}
{"smiles": "NC[C@H]1O[C@@H](n2cnc3c(N)ncnc32)[C@H](O)[C@@H]1O", "Potency": "inactive"}
{"smiles": "O=C(O)c1cc([N+](=O)[O-])ccc1NCCCc1ccccc1", "Potency": "inactive"}
{"smiles": "CCCCCCCCc1ccc(-c2ccc(C(=O)O)cc2)cc1", "Potency": "inactive"}
{"smiles": "Cn1cc(C2=C(c3ccc(Cl)cc3Cl)C(=O)NC2=O)c2ccccc21", "Potency": "inactive"}
{"smiles": "O=C(O)[C@@H]1C[C@H](C(=O)O)N1", "Potency": "inactive"}
{"smiles": "CC(C)NC[C@H](O)COc1cccc2[nH]ccc12", "Potency": "inactive"}
{"smiles": "Cn1ncc(S(=O)(=O)Cc2ccccc2)c(Br)c1=O", "Potency": "inactive"}
{"smiles": "CNC(=O)[C@H]1O[C@@H](n2cnc3c(NCc4cccc(I)c4)ncnc32)[C@H](O)[C@@H]1O", "Potency": "inactive"}
{"smiles": "Nc1ncnc2c1ncn2[C@@H]1O[C@H](COP(=O)(O)OP(=O)(O)OP(=O)(O)OP(=O)(O)OC[C@@H]2O[C@H](n3cnc4c(N)ncnc43)[C@@H](O)[C@H]2O)[C@@H](O)[C@H]1O", "Potency": "inactive"}
{"smiles": "c1cnc2c(c1)ccc1cccnc12", "Potency": "inactive"}
{"smiles": "N=C(N)SCCc1ccc(CCSC(=N)N)cc1", "Potency": "inactive"}
{"smiles": "CN1CC(=O)N/C1=N/C(=O)Nc1cccc(Cl)c1", "Potency": "inactive"}
{"smiles": "CC1(C)CCC=[N+]1[O-]", "Potency": "inactive"}
{"smiles": "O=c1[nH]c2cc(C(F)(F)F)ccc2n1-c1cc(C(F)(F)F)ccc1O", "Potency": "inactive"}
{"smiles": "C=C[C@H]1CN2CC[C@@H]1C[C@@H]2[C@@H](O)c1ccnc2ccc(OC)cc12", "Potency": "inactive"}
{"smiles": "C[N+]1(C)C2CC(OC(=O)[C@H](CO)c3ccccc3)CC1C1OC12", "note": "(stereo not given in full)", "Potency": "inactive"}
{"smiles": "N#C/C(=C\\c1ccc(O)c(O)c1)C(=O)NCc1ccccc1", "Potency": "inactive"}
{"smiles": "COc1cccc(C(=O)NCCN2CCN(c3ccc(Cl)cc3)CC2)c1", "Potency": "inactive"}
{"smiles": "CCCCC#Cc1nc(NC)c2ncn([C@@H]3O[C@H](CO)[C@@H](O)[C@H]3O)c2n1", "Potency": "inactive"}
{"smiles": "N#C/C(=C\\c1c[nH]c2ccccc12)C(=O)c1ccc(O)c(O)c1", "Potency": "inactive"}
{"smiles": "Nc1nc(Nc2ccccc2)nc2c1ncn2[C@@H]1O[C@H](CO)[C@@H](O)[C@H]1O", "Potency": "inactive"}
{"smiles": "CCCC1(C)C(C#N)(C#N)C1(C#N)C#N", "Potency": "inactive"}
{"smiles": "C#CCN1C(C)=C(C(=O)OC)C(c2cccc([N+](=O)[O-])c2)C(C(=O)OCC)=C1C", "note": "(stereo not given)", "Potency": "inactive"}
{"smiles": "CCCCC/C=C\\CC(O)/C=C/c1cccc(CC(O)CCCCO)n1", "note": "(stereo not given)", "Potency": "inactive"}
{"smiles": "CN1CCC[C@H]1c1cccnc1", "Potency": "inactive"}
{"smiles": "O=[N+]([O-])c1ccc(CSc2ncnc3c2ncn3[C@@H]2O[C@H](CO)[C@@H](O)[C@H]2O)cc1", "Potency": "inactive"}
{"smiles": "O=c1[nH]c2cc(Cl)c(Cl)cc2[nH]c1=O", "Potency": "inactive"}
{"smiles": "O=C(/C=C/c1ccc(O)cc1)c1ccc(O)cc1O", "Potency": "inactive"}
{"smiles": "O=[N+]([O-])c1ccc2c(c1)S(=O)(=O)C=C2", "Potency": "inactive"}
{"smiles": "Oc1cc(O)cc(/C=C/c2ccc(O)c(O)c2)c1", "Potency": "13.5 µM (active)"}
{"smiles": "C=C[C@@H]1CN2CC[C@@H]1C[C@H]2[C@H](O)c1ccnc2ccc(OC)cc12", "Potency": "inactive"}
{"smiles": "O=C(/C=C/c1ccc(O)c(O)c1)OCCc1ccccc1", "Potency": "inactive"}
{"smiles": "Fc1cccc(/C=N/N=C/c2cccc(F)c2)c1", "Potency": "inactive"}
